Laboratory results as given in PubChem BioAssay (NCI).
Compounds without any hit were thinned out: in the full panel of roughly 83,000, 20% have a hit.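 Testing used 96-well plates and a 48-hour single-concentration exposure. Example: -40 means 40% of the starting cells died.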 Activity calls are given as the source filed them. The calls were made as follows: active = growth percent below 10; inactive = the rest.

tested on: IGROV1 ovarian; experiment: NCI-60 one-dose screen, 48 h (100 = growth as untreated, 0 = no growth, -100 = all killed); details: 10 µM unless noted

Structure (SMILES)	growth
Clc1ccc(/C=C/c2nc(Nc3ccc(Cl)cc3)c3ccccc3n2)cc1	78.2% (inactive)
C=C1C(=O)O[C@H]2[C@H]1CC/C(COC(=O)/C=C\C(=O)NCc1ccc(Cn3c(=O)sn(CCCC)c3=O)cc1)=C\CC[C@@]1(C)O[C@@H]21	-100% (active)
C=C1C(=O)O[C@H]2[C@H]1CC/C(C(=O)NCCCCCCCCNC(=O)/C1=C/CC[C@@]3(C)O[C@H]3[C@H]3OC(=O)C(=C)[C@@H]3CC1)=C\CC[C@@]1(C)O[C@@H]21	63.3% (inactive)
Cc1nc(Nc2ccc(N)cc2)c2ccccc2n1	92.7% (inactive)
OC(COc1cccc2ccccc12)CN1CCN(c2ccccc2)CC1 (stereo not drawn)	122% (inactive)
C=C1C(=O)O[C@H]2[C@H]1CC/C(COC(=O)/C=C\C(=O)NCc1ccc(Cn3c(=O)sn(-c4ccc(OC)cc4)c3=O)cc1)=C\CC[C@@]1(C)O[C@@H]21	-97.3% (active)
CC(C)(C)OC(=O)N1Cc2cc3ccccc3nc2C1CO (stereo not drawn)	92.7% (inactive)
NC(=Nc1ccc(N)cc1)C(N)=Nc1ccc(N)cc1	84.7% (inactive)
Clc1ccc(-c2nc(NCCc3ccccc3)nc3c(NCCc4ccccc4)cnn23)cc1	71.5% (inactive)
C=C1C(=O)O[C@H]2[C@H]1CC/C(COC(=O)/C=C\C(=O)NCc1ccc(Cn3c(=O)sn(-c4ccc(Cl)cc4)c3=O)cc1)=C\CC[C@@]1(C)O[C@@H]21	-99.5% (active)
CC(=O)Nc1ccc(C(=O)/C=C/c2ccccc2)cc1	77% (inactive)
COc1ccc(-n2nnc(C(=O)NCCc3c[nH]c4ccc(F)cc34)c2C)cc1	107% (inactive)
O=[N+]([O-])c1ccc(-c2cc3c(Nc4ccc(Sc5nc6ccccc6s5)c(Cl)c4)ncnc3s2)cc1	43.8% (inactive)
OCCCCc1nccc2c1[nH]c1ccccc12	81.9% (inactive)
CCOC(=O)c1sc(-c2ccc(OS(=O)(=O)c3ccc(C(C)(C)C)cc3)c(C=O)c2)nc1C	32% (inactive)
CCOC(=O)C1=C(C)NC(SCc2nnc(-c3ccc(Cl)cc3)o2)=NC1c1ccc(Cl)cc1Cl (stereo not drawn)	43.9% (inactive)
CCN(CC)CCOc1ccc(/C(=C(\C)c2ccc(OC)c(F)c2)c2ccc(Cl)cc2)cc1	72.2% (inactive)
O=C1/C(=C/c2ccccc2[N+](=O)[O-])COc2ccc(O)c(O)c21	-6.14% (active)
O=C(O)c1ccc(CO)o1	109% (inactive)
Cn1ccnc1C(=O)/C=C/c1ccc(C(=O)Nc2ccc(S(F)(F)(F)(F)F)cc2)cc1	22.3% (inactive)

Structure (SMILES)	growth
COc1ccc(/C=C2\COc3ccc(O)cc3C2=O)cc1OC	89.5% (inactive)
O=C(Nc1ccccc1)c1sc(-c2cccc(C(F)(F)F)c2)cc1O	66.5% (inactive)
COc1ccc(/C(C)=C(\c2ccc(Cl)cc2)c2ccc(OCCCN(C)C)cc2)cc1F	48.5% (inactive)
COc1ccc(Cn2cnc3cc(C(=O)Nc4cccc5ccccc45)ccc32)c(OC)c1	14.7% [30 µM] (inactive)
COc1ccc(-n2sc(=O)n(Cc3ccc(COC(=O)C(C)c4ccc(CC(C)C)cc4)cc3)c2=O)cc1 (stereo not drawn)	42.5% (inactive)
CC(C)(C)N1CC(OC(N)=O)C1	110% (inactive)
O=C1NCC(=O)N(Cc2ccco2)[C@H]1Cc1ccccc1	109% (inactive)
Cc1cc(C(c2ccccc2)c2ccccc2)ccc1NS(=O)(=O)c1ccccc1	123% (inactive)
c1ccc2[nH]c(SSc3nc4ncncc4[nH]3)nc2c1	43.5% (inactive)
O[C@H]1CO[C@H]2[C@@H]1OC[C@@H]2Oc1ccc(Nc2ccnc(Nc3ccc(O[C@H]4CO[C@H]5[C@@H]4OC[C@@H]5O)c(Cl)c3)n2)cc1Cl	-2.78% (active)
CCOC(=O)c1cnn2c(-c3ccc(Cl)cc3)nc(NCc3ccccc3)nc12	64.8% (inactive)
COc1ccc(/C(C)=C(\c2ccc(Cl)cc2)c2ccc(OCCN3CCCCC3)cc2)cc1F	46.2% (inactive)
Cn1cc(-c2ccc3nc(-c4ccc(CC(=O)Nc5cc(C(C)(C)C)no5)cc4)cnc3c2)cn1	-2.97% [30 µM] (active)
Nc1ccc(-c2cc3c(Nc4ccc(OCc5cccc(F)c5)c(Cl)c4)ncnc3s2)cc1	38.2% (inactive)
CC(C)OC(=O)NNC(=O)c1ccncc1	98% (inactive)
CCOC(=O)N1CCc2c(sc3c2C(=O)N[C@H](c2ccc(OC)cc2)N3)C1	107% (inactive)
O=[N+]([O-])c1ccc(-c2cc3c(Nc4ccc(OCc5cccc(Cl)c5)c(Cl)c4)ncnc3s2)cc1	76.8% (inactive)
CCOC(=O)c1ccc(NC(=O)CCCN(CC)CC)cc1	107% (inactive)
Nc1ccn(C2OC(F)(CO)C(O)C2F)c(=O)n1 (stereo not drawn)	49.8% (inactive)

tested on: OVCAR-3 ovarian; experiment: as above; details: 10 µM unless noted

Structure (SMILES)	growth
Clc1ccc(/C=C/c2nc(Nc3ccc(Cl)cc3)c3ccccc3n2)cc1	106% (inactive)
C=C1C(=O)O[C@H]2[C@H]1CC/C(COC(=O)/C=C\C(=O)NCc1ccc(Cn3c(=O)sn(CCCC)c3=O)cc1)=C\CC[C@@]1(C)O[C@@H]21	-80.5% (active)
C=C1C(=O)O[C@H]2[C@H]1CC/C(C(=O)NCCCCCCCCNC(=O)/C1=C/CC[C@@]3(C)O[C@H]3[C@H]3OC(=O)C(=C)[C@@H]3CC1)=C\CC[C@@]1(C)O[C@@H]21	33.1% (inactive)
Cc1nc(Nc2ccc(N)cc2)c2ccccc2n1	101% (inactive)
OC(COc1cccc2ccccc12)CN1CCN(c2ccccc2)CC1 (stereo not drawn)	105% (inactive)
C=C1C(=O)O[C@H]2[C@H]1CC/C(COC(=O)/C=C\C(=O)NCc1ccc(Cn3c(=O)sn(-c4ccc(OC)cc4)c3=O)cc1)=C\CC[C@@]1(C)O[C@@H]21	-88.6% (active)
CC(C)(C)OC(=O)N1Cc2cc3ccccc3nc2C1CO (stereo not drawn)	101% (inactive)
NC(=Nc1ccc(N)cc1)C(N)=Nc1ccc(N)cc1	94.1% (inactive)
Clc1ccc(-c2nc(NCCc3ccccc3)nc3c(NCCc4ccccc4)cnn23)cc1	48.9% (inactive)
C=C1C(=O)O[C@H]2[C@H]1CC/C(COC(=O)/C=C\C(=O)NCc1ccc(Cn3c(=O)sn(-c4ccc(Cl)cc4)c3=O)cc1)=C\CC[C@@]1(C)O[C@@H]21	-97.6% (active)
CC(=O)Nc1ccc(C(=O)/C=C/c2ccccc2)cc1	77.3% (inactive)
COc1ccc(-n2nnc(C(=O)NCCc3c[nH]c4ccc(F)cc34)c2C)cc1	103% (inactive)
O=[N+]([O-])c1ccc(-c2cc3c(Nc4ccc(Sc5nc6ccccc6s5)c(Cl)c4)ncnc3s2)cc1	14.7% (inactive)
OCCCCc1nccc2c1[nH]c1ccccc12	105% (inactive)
CCOC(=O)c1sc(-c2ccc(OS(=O)(=O)c3ccc(C(C)(C)C)cc3)c(C=O)c2)nc1C	30% (inactive)
CCOC(=O)C1=C(C)NC(SCc2nnc(-c3ccc(Cl)cc3)o2)=NC1c1ccc(Cl)cc1Cl (stereo not drawn)	62.8% (inactive)
CCN(CC)CCOc1ccc(/C(=C(\C)c2ccc(OC)c(F)c2)c2ccc(Cl)cc2)cc1	89% (inactive)
O=C1/C(=C/c2ccccc2[N+](=O)[O-])COc2ccc(O)c(O)c21	-63.2% (active)
O=C(O)c1ccc(CO)o1	112% (inactive)
Cn1ccnc1C(=O)/C=C/c1ccc(C(=O)Nc2ccc(S(F)(F)(F)(F)F)cc2)cc1	2.9% (active)

Structure (SMILES)	growth
COc1ccc(/C=C2\COc3ccc(O)cc3C2=O)cc1OC	28.4% (inactive)
O=C(Nc1ccccc1)c1sc(-c2cccc(C(F)(F)F)c2)cc1O	53.1% (inactive)
COc1ccc(/C(C)=C(\c2ccc(Cl)cc2)c2ccc(OCCCN(C)C)cc2)cc1F	63.5% (inactive)
COc1ccc(Cn2cnc3cc(C(=O)Nc4cccc5ccccc45)ccc32)c(OC)c1	-17.8% [30 µM] (active)
COc1ccc(-n2sc(=O)n(Cc3ccc(COC(=O)C(C)c4ccc(CC(C)C)cc4)cc3)c2=O)cc1 (stereo not drawn)	-67.3% (active)
CC(C)(C)N1CC(OC(N)=O)C1	120% (inactive)
O=C1NCC(=O)N(Cc2ccco2)[C@H]1Cc1ccccc1	110% (inactive)
Cc1cc(C(c2ccccc2)c2ccccc2)ccc1NS(=O)(=O)c1ccccc1	108% (inactive)
c1ccc2[nH]c(SSc3nc4ncncc4[nH]3)nc2c1	22.9% (inactive)
O[C@H]1CO[C@H]2[C@@H]1OC[C@@H]2Oc1ccc(Nc2ccnc(Nc3ccc(O[C@H]4CO[C@H]5[C@@H]4OC[C@@H]5O)c(Cl)c3)n2)cc1Cl	13.6% (inactive)
CCOC(=O)c1cnn2c(-c3ccc(Cl)cc3)nc(NCc3ccccc3)nc12	29.9% (inactive)
COc1ccc(/C(C)=C(\c2ccc(Cl)cc2)c2ccc(OCCN3CCCCC3)cc2)cc1F	51% (inactive)
Cn1cc(-c2ccc3nc(-c4ccc(CC(=O)Nc5cc(C(C)(C)C)no5)cc4)cnc3c2)cn1	29.6% [30 µM] (inactive)
Nc1ccc(-c2cc3c(Nc4ccc(OCc5cccc(F)c5)c(Cl)c4)ncnc3s2)cc1	46.6% (inactive)
CC(C)OC(=O)NNC(=O)c1ccncc1	93.4% (inactive)
CCOC(=O)N1CCc2c(sc3c2C(=O)N[C@H](c2ccc(OC)cc2)N3)C1	102% (inactive)
O=[N+]([O-])c1ccc(-c2cc3c(Nc4ccc(OCc5cccc(Cl)c5)c(Cl)c4)ncnc3s2)cc1	26.7% (inactive)
CCOC(=O)c1ccc(NC(=O)CCCN(CC)CC)cc1	105% (inactive)
Nc1ccn(C2OC(F)(CO)C(O)C2F)c(=O)n1 (stereo not drawn)	66.8% (inactive)
